Compound activity as filed in PubChem BioAssay.
Hits are enriched below; roughly 4.8% of the tested compounds scored in any of these assays.
ATXN viability – Viability Counterscreen for Primary qHTS for Inhibitors of ATXN expression. Potency, µM (series often up to 56.7 µM), hits mostly cytotoxic. AID 651635, 2014. S2 cells (HEK-293 line with an ATXN2-luciferase reporter) viability, CellTiter-Fluor protease fluorescence, 24 h. actives 0.49% (n = 400,000); note: potency is the fitted concentration of half-maximal effect; nearly all actives have a fitted effect of over 40% in size
USP1 inh – Inhibitors of USP1/UAF1: Primary Screen | Ubiquitin carboxyl-terminal hydrolase 1 (Homo sapiens), O94782 | recombinant USP1/UAF1, Ub-Rhodamine cleavage fluorescence | Potency, µM (doses to about 57.1 µM), for inactives: top-dose activity change, negative = inhibition, usual class: inhibitors | actives 0.23% (n = 390,000); note: potency is the fitted concentration of half-maximal effect; % is set by controls: 0 for no effect and ±100 for the full control effect; nearly all actives have a fitted effect of over 60% in size
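High-throughput fluorogenic screen: 1nM USP1/UAF1 complex, Ub-Rho substrate 150nM final, 50mM HEPES pH 7.8 with 0.5mM EDTA, 0.1 mg/ml BSA, 1mM TCEP and 0.01% Tween-20.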
USP2a block – qHTS Assay for Inhibitors of Ubiquitin-specific Protease USP2a Using CHOP2 as the Reporter; Ubiquitin carboxyl-terminal hydrolase 2 (Homo sapiens), O75604; USP2 core, Ub-CHOP2 coupled fluorogenic reporter, 485/531; Potency, µM (doses to about 38.3 µM), for inactives: top-dose activity change, negative = inhibition, actives largely listed as inhibitors; actives 0.01% (n = 330,000); AID 463254, 2010;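 note: potency is the fitted concentration of half-maximal effect; plate controls were DMSO wells for no effect and full inhibition by NEM control for full effect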
Target sequence (O75604 whole entry, looked up): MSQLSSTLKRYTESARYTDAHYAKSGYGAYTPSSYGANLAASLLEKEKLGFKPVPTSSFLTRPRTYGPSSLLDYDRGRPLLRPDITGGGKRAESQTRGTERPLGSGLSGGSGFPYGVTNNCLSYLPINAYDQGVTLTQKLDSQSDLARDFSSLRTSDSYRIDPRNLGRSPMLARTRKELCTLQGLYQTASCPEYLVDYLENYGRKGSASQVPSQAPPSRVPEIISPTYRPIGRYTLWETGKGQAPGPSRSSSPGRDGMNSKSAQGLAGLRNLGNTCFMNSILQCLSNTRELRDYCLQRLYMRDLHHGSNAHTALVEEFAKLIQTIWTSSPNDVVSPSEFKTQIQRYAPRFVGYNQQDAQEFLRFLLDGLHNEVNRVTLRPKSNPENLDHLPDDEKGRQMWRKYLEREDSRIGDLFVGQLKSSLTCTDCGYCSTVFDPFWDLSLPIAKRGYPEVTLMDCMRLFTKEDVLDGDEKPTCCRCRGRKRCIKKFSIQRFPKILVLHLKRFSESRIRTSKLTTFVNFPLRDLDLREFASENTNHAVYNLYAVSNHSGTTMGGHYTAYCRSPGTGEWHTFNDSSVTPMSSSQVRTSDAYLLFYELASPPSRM
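Deubiquitinase activity read as fluorescence (485/531 nm) after Ub-CHOP2 cleavage activates the enterokinase reporter on its substrate; USP2 core 10nM, Ub-CHOP2 and substrate 25nM each, 30min compound preincubation then 60min RT; data normalized to NEM, curves fitted.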
IL-1B inflam inh – qHTS for Inhibitors of Inflammasome Signaling: IL-1-beta AlphaLISA Primary Screen; THP-1 LPS/ATP IL-1B secretion, AlphaLISA, 16 h; active compounds read low; activity change, % at 57.5 µM; actives 4.7% (n = 360,000); in the data active = activity change below about -50%; inconclusive = mostly about -30% to -49%; note: % is set by controls: 0 for no effect and ±100 for the full control effect
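THP-1 cells pretreated 1 hr with compounds (up to 57.5 uM final), then stimulated with LPS (250 ng/mL final) plus ATP (1.25 mM final); secreted IL-1B measured by AlphaLISA after 16 hr, decreased signal indicating inhibition.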
ATXN2 expr inh – Primary qHTS for Inhibitors of ATXN expression. HEK-293 ATXN2-luciferase reporter, luminescence, 24 h. Potency, µM (doses to about 57 µM), without a hit: top-dose activity change, negative = inhibition, hits mostly inhibitors. actives 0.72% (n = 360,000). AID 1745845, 2022; note: potency is the fitted concentration of half-maximal effect; % is set by controls: 0 for no effect and ±100 for the full control effect; nearly all actives have a fitted effect of over 55% in size
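qHTS (up to 57 uM final) was run with 24 h compound exposure of reporter cells at 37 °C. Each well was multiplexed: SteadyGlo luminescence measured ATXN2-luciferase expression after a fluorogenic Gly-Phe-AFC viability readout (25 uM final).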
Numbers without * were called inactive; i = inactive; u = inconclusive; x = no result shown; ! = not active in a repeat; [ ] = dose if it differs, or a comment. Unless noted, calls come from the whole dose curve; as a rule, active = well fitted curve in the direction sought with a large enough effect; inconclusive = small, poorly fitted or top-dose-only effect, or another doubt; inactive = no such curve, though single readings can be large; an effect the other way counts as inactive or inconclusive.

SMILES	ATXN viability	USP1 inh	USP2a block	IL-1B inflam inh	ATXN2 expr inh
CCCOc1ccc(C2C(=O)N(C3CCCCCC3)CC(=O)N2C(C)C)cc1OC (stereo not drawn)	x	13%	x	x	x
O=C(C1CCCN(S(=O)(=O)c2cccc3nonc23)C1)N1CCN(c2ccccc2Cl)CC1 (stereo not drawn)	i	-13%	0%	-51*	-33%
CN(C)CCN(C(=O)C1CCN(S(=O)(=O)c2cccs2)CC1)c1nc2c(F)cccc2s1	i	-10%	2%	13	-1%
O=C(Nc1ccc(Oc2ccccc2)cc1)c1ccc2sc([C@H]3C[C@H](O)[C@@H](CO)O3)nc2c1	u	x	x	63	u
COc1cc(CNC(C)(C)CO)ccc1OCC(=O)NC(C)(C)C	u	-1%	5%	0	-7%
O=C(NC1CCCCC1)C(c1ccc2ncccc2c1)N(Cc1ccc2c(c1)OCO2)C(=O)c1cccs1 (stereo not drawn)	u	-9%	0%	-69*	u
Cc1ccc(-n2cc(CN(C)Cc3nccn3C)c(-c3ccc(F)cc3)n2)cc1	i	u	-2%	-139*	-18%
CCOC(=O)C1CCN(C(=O)c2ccc(C)o2)CC1	u	-11%	-4%	-1	3%
Oc1c(CN2CCCCC2)ccc2cccnc12	u	1%	x	-98*	u
O=C(NCCc1ccccc1F)c1ccc2c(c1)OCCO2	u	-19%	1%	-8	0.56µM*
O=C(/C=C/c1ccc(-c2ccc(F)cc2)o1)N1CCCC1	i	-13%	3%	-75*	81%
CCOc1cc(/C=C2\COc3ccccc3C2=O)ccc1OCC(=O)N(C)C	i	-15%	1%	-98*	-27%
COc1ccc(-c2nc3cc(C)ccc3cc2CN(C(=O)c2csc(C)n2)C2CC2)cc1OC	i	x	x	x	x
Nc1c2ccccc2nc2ccccc12	x	u	-1%	-97*!	5µM*
Cc1cccc(Cc2c(C)nc3c(-c4ccccc4)c(C)[nH]n3c2=O)c1	u	-8%	x	x	13µM*
Oc1ccc(-c2nnc(-c3ccccc3)c(-c3ccccc3)n2)cc1	x	x	0%	x	x
CN1CCN(CCCNC(=O)Cn2c(-c3cccs3)cc3cc(Cl)ccc32)CC1	u	-18%	x	x	u
Cc1cc(N(CCO)CCO)ccc1C(c1ccc(N(CCO)CCO)cc1C)c1ccccc1Cl	x	-17%	2%	-68*	u
O=[N+]([O-])c1cccnc1Oc1ccc(OCc2ccccc2)cc1	i	-27%	1%	u	27%
OC(CNCc1ccc(-c2ccccc2)cc1)c1ccccc1 (stereo not drawn)	i	-14%	4%	-73*	-39%
Cc1ccc(Oc2nnc(-c3ccc(C)cc3)c3ccccc23)cc1	i	-14%	3%	14	11%
CC(C)Oc1ccc(C(CCNCc2ccc(O)cc2)c2ccccc2)cc1 (stereo not drawn)	x	-23%	2%	-91*	u
C=CCOC(=O)N1CCC2CC1c1cc(-c3cccc(C)c3)ccc12 (stereo not drawn)	i	-12%	x	21	4%
Cc1onc(-c2ccccc2)c1C(=O)N/N=C/c1cc(Br)c(Br)o1	i	-9%	0%	-93*	-27%
CCc1c(C2(O)CCCCC2)[nH]c2ccc(C(F)(F)F)cc12	x	-31%	-8%	-52*	-63%
Clc1ccc2[nH]c3c(NCCCN4CCOCC4)ncnc3c2c1	i	-14%	1%	-90*	-13%
COc1cc(SC)ccc1C(=O)Nc1cccc(C)n1	i	-8%	-1%	-70*	9%
C=CCN1CC(=O)N2Cc3[nH]c4ccccc4c3C[C@H]2C1=O	i	-12%	3%	-16	x
